Where “and” joins values, the source holds several entries; their conditions need not be identical. Equal entries are not always repeated. The whole screen tested about 5,500 compounds, of which about 2,000 (36%) were called active. Not shown: some 18% with an inconclusive outcome. Cut-off read from the data, not from the text of the source: active = normalized growth mostly below about 0.91 (no sharp cut-off); inconclusive = no clear call, values can overlap the other calls; inactive = mostly above about 0.92. The list shows a part of the results.
Test: chemical genetic growth profiling, strain panel (AID 1159580);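 note: tested at 20 µM; growth read once vehicle control cultures reached saturation at 30 °C; 1 = growth at the plate median or of vehicle wells; lower values mean less growth of the strain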
Details: growth OD
[1] = S. cerevisiae deletion strains, locus YHR030C, strain SLT2, stronger effect = lower value
[2] = S. cerevisiae deletion strains, locus YHR079C, strain IRE1, stronger effect = lower value
[3] = S. cerevisiae deletion strains, locus YJL095W, strain BCK1, stronger effect = lower value
[4] = S. cerevisiae deletion strains, locus YJR066W, strain TOR1, stronger effect = lower value
[5] = S. cerevisiae deletion strains, locus YLR113W, strain HOG1, stronger effect = lower value
[6] = S. cerevisiae deletion strains, locus YNL183C, strain NPR1, stronger effect = lower value
[7] = S. cerevisiae deletion strains, locus YOR231W, strain MKK1, stronger effect = lower value
[8] = S. cerevisiae deletion strains, locus YPL256C, strain CLN2, stronger effect = lower value

Measured: normalized growth

O[C@H]1[C@H](O)[C@@H](O)C2OC[C@H]1O2
inactive: S. cerevisiae deletion strains, locus YAL013W, strain DEP1, stronger effect = lower value 1 | S. cerevisiae deletion strains, locus YBR021W, strain FUR4, stronger effect = lower value 1.03 | S. cerevisiae deletion strains, locus YBR229C, strain ROT2, stronger effect = lower value 0.961 | S. cerevisiae deletion strains, locus YCL029C, strain bik1, stronger effect = lower value 0.986 | S. cerevisiae deletion strains, locus YDL035C, strain GPR1, stronger effect = lower value 0.986 | S. cerevisiae deletion strains, locus YDL074C, strain BRE1, stronger effect = lower value 0.929 | S. cerevisiae deletion strains, locus YDL101C, strain DUN1, stronger effect = lower value 0.943 | S. cerevisiae deletion strains, locus YDL134C, strain PPH21, stronger effect = lower value 0.99 | S. cerevisiae deletion strains, locus YDL192W, strain arf1, stronger effect = lower value 0.986 | S. cerevisiae deletion strains, locus YDR101C, strain arx1, stronger effect = lower value 0.994 | S. cerevisiae deletion strains, locus YDR150W, strain NUM1, stronger effect = lower value 0.992 | S. cerevisiae deletion strains, locus YDR162C, strain NBP2, stronger effect = lower value 0.918 | S. cerevisiae deletion strains, locus YDR318W, strain mcm21, stronger effect = lower value 0.998 | S. cerevisiae deletion strains, locus YDR388W, stronger effect = lower value 0.992 | S. cerevisiae deletion strains, locus YDR502C, strain sam2, stronger effect = lower value 0.983 | S. cerevisiae deletion strains, locus YEL061C, strain CIN8, stronger effect = lower value 0.986 | S. cerevisiae deletion strains, locus YER110C, stronger effect = lower value 0.983 | S. cerevisiae deletion strains, locus YER155C, strain BEM2, stronger effect = lower value 0.988 | S. cerevisiae deletion strains, locus YER167W, strain BCK2, stronger effect = lower value 1 | S. cerevisiae deletion strains, locus YGL078C, strain dbp3, stronger effect = lower value 0.987 | S. cerevisiae deletion strains, locus YGL086W, strain mad1, stronger effect = lower value 1 | S. cerevisiae deletion strains, locus YGL248W, strain PDE1, stronger effect = lower value 0.975 | S. cerevisiae deletion strains, locus YGR078C, strain PAC10, stronger effect = lower value 0.951 | S. cerevisiae deletion strains, locus YGR135W, strain pre9, stronger effect = lower value 0.982 | S. cerevisiae deletion strains, locus YGR229C, strain SMI1, stronger effect = lower value 0.975 | S. cerevisiae deletion strains, locus YGR252W, strain gcn5, stronger effect = lower value 1 | [1] 1 and 0.967 | S. cerevisiae deletion strains, locus YHR079C, strain IRE1 (second series), stronger effect = lower value 0.999 | [2] 0.967 | S. cerevisiae deletion strains, locus YHR094C, strain hxt1, stronger effect = lower value 1 | S. cerevisiae deletion strains, locus YHR129C, strain ARP1, stronger effect = lower value 0.993 | S. cerevisiae deletion strains, locus YHR200W, strain rpn10, stronger effect = lower value 0.992 | S. cerevisiae deletion strains, locus YIL066C, strain RNR3, stronger effect = lower value 0.98 | S. cerevisiae deletion strains, locus YIL073C, strain SPO22, stronger effect = lower value 1.01 | S. cerevisiae deletion strains, locus YIL125W, strain kgd1, stronger effect = lower value 0.988 | S. cerevisiae deletion strains, locus YIR030C, strain dcg1, stronger effect = lower value 0.983 | [3] 0.98 and 0.977 | S. cerevisiae deletion strains, locus YJL134W, strain LCB3, stronger effect = lower value 0.984 | S. cerevisiae deletion strains, locus YJL168C, strain set2, stronger effect = lower value 0.982 | S. cerevisiae deletion strains, locus YJL187C, strain SWE1 (second series), stronger effect = lower value 0.972 | S. cerevisiae deletion strains, locus YJR043C, strain POL32, stronger effect = lower value 0.999 | [4] 0.919 | S. cerevisiae deletion strains, locus YJR075W, strain HOC1, stronger effect = lower value 0.936 | S. cerevisiae deletion strains, locus YKL009W, strain mrt4, stronger effect = lower value 0.977 | S. cerevisiae deletion strains, locus YKL068W, stronger effect = lower value 0.982 | S. cerevisiae deletion strains, locus YKL085W, strain MDH1 (second series), stronger effect = lower value 1.02 | S. cerevisiae deletion strains, locus YKL085W, strain MDH1, stronger effect = lower value 1.02 | S. cerevisiae deletion strains, locus YKL190W, strain CNB1, stronger effect = lower value 0.98 | S. cerevisiae deletion strains, locus YKR001C, strain vps1, stronger effect = lower value 0.998 | S. cerevisiae deletion strains, locus YLR039C, strain RIC1, stronger effect = lower value 0.968 | S. cerevisiae deletion strains, locus YLR058C, strain SHM2, stronger effect = lower value 0.972 | S. cerevisiae deletion strains, locus YLR102C, strain apc9, stronger effect = lower value 0.984 | [5] 0.999 | S. cerevisiae deletion strains, locus YLR262C, strain YPT6, stronger effect = lower value 0.935 | S. cerevisiae deletion strains, locus YLR268W, strain sec22, stronger effect = lower value 0.963 | S. cerevisiae deletion strains, locus YLR330W, strain CHS5, stronger effect = lower value 0.988 | S. cerevisiae deletion strains, locus YLR342W, strain FKS1 (second series), stronger effect = lower value 1.04 | S. cerevisiae deletion strains, locus YLR371W, strain rom2, stronger effect = lower value 0.938 | S. cerevisiae deletion strains, locus YLR418C, strain cdc73, stronger effect = lower value 0.961 | S. cerevisiae deletion strains, locus YML016C, strain PPZ1, stronger effect = lower value 0.983 | S. cerevisiae deletion strains, locus YML032C, strain rad52, stronger effect = lower value 1 | S. cerevisiae deletion strains, locus YML124C, strain tub3, stronger effect = lower value 0.992 | S. cerevisiae deletion strains, locus YMR078C, strain ctf18, stronger effect = lower value 0.987 | S. cerevisiae deletion strains, locus YMR223W, strain ubp8, stronger effect = lower value 1.01 | S. cerevisiae deletion strains, locus YMR263W, strain SAP30, stronger effect = lower value 0.94 | S. cerevisiae deletion strains, locus YMR307W, strain GAS1, stronger effect = lower value 1.04 | S. cerevisiae deletion strains, locus YNL067W, strain RPL9B, stronger effect = lower value 0.951 | S. cerevisiae deletion strains, locus YNL128W, strain TEP1, stronger effect = lower value 0.926 | S. cerevisiae deletion strains, locus YNL153C, strain GIM3, stronger effect = lower value 0.97 | [6] 0.905 | S. cerevisiae deletion strains, locus YNL233W, strain BNI4, stronger effect = lower value 0.978 | S. cerevisiae deletion strains, locus YNL250W, strain rad50, stronger effect = lower value 0.992 | S. cerevisiae deletion strains, locus YNL271C, strain bni1, stronger effect = lower value 0.984 | S. cerevisiae deletion strains, locus YNL298W, strain CLA4, stronger effect = lower value 1 | S. cerevisiae deletion strains, locus YNL307C, strain MCK1, stronger effect = lower value 1 | S. cerevisiae deletion strains, locus YNL322C, strain KRE1, stronger effect = lower value 0.967 | S. cerevisiae deletion strains, locus YNR052C, strain pop2, stronger effect = lower value 0.978 | S. cerevisiae deletion strains, locus YOL006C, strain TOP1, stronger effect = lower value 0.935 | S. cerevisiae deletion strains, locus YOL012C, strain htz1 0.683 | S. cerevisiae deletion strains, locus YOL147C, strain pex11, stronger effect = lower value 0.997 | S. cerevisiae deletion strains, locus YOR061W, strain CKA2, stronger effect = lower value 0.952 | S. cerevisiae deletion strains, locus YOR069W, strain VPS5, stronger effect = lower value 0.99 | S. cerevisiae deletion strains, locus YOR136W, strain idh2, stronger effect = lower value 0.99 | S. cerevisiae deletion strains, locus YOR144C, strain elg1, stronger effect = lower value 0.983 | S. cerevisiae deletion strains, locus YOR184W, strain ser1, stronger effect = lower value 1.01 | [7] 0.98 | S. cerevisiae deletion strains, locus YOR316C, strain cot1, stronger effect = lower value 0.977 | S. cerevisiae deletion strains, locus YPL055C, strain LGE1, stronger effect = lower value 0.931 | S. cerevisiae deletion strains, locus YPL241C, strain CIN2, stronger effect = lower value 0.983 | [8] 0.972 | S. cerevisiae deletion strains, locus YPR119W, strain clb2, stronger effect = lower value 0.992 | S. cerevisiae deletion strains, locus YPR141C, strain kar3, stronger effect = lower value 0.969 | S. cerevisiae deletion strains, locus YPR163C, strain tif3, stronger effect = lower value 0.995 | S. cerevisiae deletion strains, locus YPR167C, strain met16, stronger effect = lower value 0.972 | S. cerevisiae deletion strains, strain wtn01, stronger effect = lower value 0.943 | S. cerevisiae strains, strain wild type, stronger effect = lower value 1.01
active: S. cerevisiae deletion strains, locus YDL185W, strain tfp1, stronger effect = lower value 0.901

O[C@@H]1[C@H](O)CO[C@H]1O
inactive: [1] 0.995 | [2] 0.997 | [3] 1.01 | [4] 0.945 | [5] 1 | [6] 0.965 | [7] 0.992 | [8] 0.988
